Source: PubChem BioAssay AID743262 (National Center for Advancing Translational Sciences (NCATS), 2014)
Several values for one entry are separate records, joined by “and”; a condition that tells them apart may be missing. Equal entries are not always repeated. Among all 1,300 compounds or so, about 25 (2%) were called active. Another 9% or so got no clear call; they are omitted. The list comes from a sample in which actives are over-represented; it also holds similar structures and randomly drawn compounds. A number with no mark means an inactive call. Calls follow the shape of the dose curve; as a rule, active = well fitted activation curve with a large enough effect; inconclusive = small, poorly fitted or top-dose-only effect; inactive = flat fitted curve, though single readings scatter.

target: Glucagon-like peptide 1 receptor (Homo sapiens) (UniProt P43220); assay: qHTS of GLP-1 Receptor Agonists: Hit Validation; details: HEK293 GLP-1R, cAMP-response luciferase, 4-6 h; series mostly up to 46.1 µM; activation: at the top concentration; as to activation: % of control where 0% means no effect
Sequence (P43220 whole entry, looked up): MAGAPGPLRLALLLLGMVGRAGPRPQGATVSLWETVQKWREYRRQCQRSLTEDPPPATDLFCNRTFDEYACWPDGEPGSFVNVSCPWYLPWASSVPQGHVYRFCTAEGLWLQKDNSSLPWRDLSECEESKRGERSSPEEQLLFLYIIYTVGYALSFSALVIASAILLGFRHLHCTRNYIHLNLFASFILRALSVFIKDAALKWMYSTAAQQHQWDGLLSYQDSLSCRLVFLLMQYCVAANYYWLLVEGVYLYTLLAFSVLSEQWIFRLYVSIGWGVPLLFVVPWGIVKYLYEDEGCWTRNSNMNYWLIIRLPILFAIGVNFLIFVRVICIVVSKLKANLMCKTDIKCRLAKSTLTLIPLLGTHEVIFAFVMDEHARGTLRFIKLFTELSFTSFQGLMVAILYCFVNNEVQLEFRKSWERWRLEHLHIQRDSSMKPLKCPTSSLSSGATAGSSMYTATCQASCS
From the text: The overall goal of this project was to develop a novel assay for discovering small molecule ligands for class B1 G protein-coupled receptors (GPCRs). Very few agonists (or inverse agonists) with generally weak activity for this entire group of physiologically important receptors are known to date. To establish proof-of-principle that this critical bottleneck can be overcome with a suitable screening approach, our studies focused on the class B1 receptor for glucagon-like peptide-1 (GLP-1R), a potential therapeutic target for diabetes and neurodegenerative disease. The assay was developed in a "mix and measure" format using a cell-based functional readout. Toward this goal, stably transfected HEK293 cell clones were established that co-express (i) a cAMP-responsive luciferase reporter gene, and (ii) GLP-1Rs that upon ligand interaction either stimulate (agonists) or inhibit (inverse agonists) luciferase activity. In different cell lines to be used for screening, expressed GLP-1Rs are specifically optimized for high sensitivity detection of either weak agonists (hypersensitive receptor) or inverse agonists (constitutively active receptor mutant). In addition, control cell lines were developed that express either the cAMP-responsive reporter gene without recombinant GLP-1Rs (enabling initial exclusion of GLP-1R independent effects of candidate probes), or the reporter gene together with wild type GLP-1Rs (for confirmation of probe activity at this receptor), or the reporter gene in combination with the constitutively active orphan receptor GPR119 (enabling initial exclusion of GLP-1R independent inhibitory effects of candidate inverse agonists). To that end, this assay was optimized for 1536-well format and screened against the MLSMR. NIH Molecular Libraries Probe Production Network [MLPCN] NIH Chemical Genomics Center [NCGC] Grant: NS064851 PI Name: Martin Beinborn, Tufts Medical Center
In a white solid 1536-well plate, 6 uL of cells are dispensed in DMEM without phenol red, 10% Nu serum, and 1% pen-strep medium. The plates are then incubated for 12 hours at 37 deg C at 5% CO2 before 23 nL of compounds are added. After a 4-6 hr incubation at37 deg C and 5% CO2, 3 uL of detection reagent are added and after a 12 min incubation at RT, a luminescent read is obtained on the ViewLux.
Potency is read from the fitted curve at half-maximal effect.

Structure (SMILES)	activation [%]	Potency
COc1cc2c(cc1OC)/C(=C/C(=O)N1CCOCC1)NC(C)(C)C2	12.9	–
COc1cc(-c2nc(Cc3ccccc3Cl)no2)cc(OC)c1OC	4.3	–
CCN1CCN(c2nc3sc4c(c3c3ncnn23)CC(C)CC4)CC1 (centres undefined)	5.78	–
O=c1ccc2ccc(OCCOc3cccc(Cl)c3)cc2o1	6.88	–
COc1ccc(/C=N/n2c(-c3ccc(C)cc3)n[nH]c2=S)cc1OC	22.8	–
COc1ccccc1Nc1nc(Cl)nc(Nc2ccccc2OC)n1	7.81	–
CCC(=O)Nc1sc2c(c1C#N)CCCCC2	0.438	–
COc1ccc(C2=Nn3c(nnc3-c3ccco3)SC2)cc1	7.18	–
CCOC(=O)c1c(C)c(C(=O)N2CCCCCC2)c(C)n1C	2.73	–
CCOc1ccc(CCNC(=O)c2ccc3ccccc3n2)cc1OCC	2.41	–
CCOC(=O)c1sc(NC(=O)/C=C/c2cnn(CC)c2C)c(C(=O)OCC)c1C	4.5	–
CCOC(=O)c1c(C)[nH]c2cc(Br)c(O)cc12	11.9	–
Cc1c(C(=O)N(C)C(C)c2ccccn2)oc2c(F)cccc12 (centres undefined)	2.69	–
Cc1nc(N2CCOCC2)c2c(C)c(C(=O)Nc3ccccc3C(F)(F)F)sc2n1	5.01	–
COC(=O)c1sc(NC(=O)CSc2nc3cccnc3n2C2CCCCC2)nc1C	2.81	–
C=CCOc1nc2c(c(=O)n(C)c(=O)n2C)n1Cc1ccccc1Cl	4.97	–
CCCc1cc(-c2ccc(O)c(OCC)c2)c(C#N)c(N)n1	10.5	–
CCOC(=O)C1CCCN(C2=NC(=O)/C(=C/c3ccc(O)c(OCC)c3)S2)C1 (centres undefined)	11.7	–
CCOC(=O)c1cnc2c(c(C)nn2CC)c1NC1CC1	13.8	–
CCOc1ccc(Br)cc1S(=O)(=O)Nc1ccc(C(=O)OCC(=O)N(C)c2ccccc2)cc1	0.375	–
Cc1ccc(NC(=O)Nc2ccc([N+](=O)[O-])cc2)nc1	-0.803	–
COc1ccc(CSc2nnnn2-c2ccccc2)cc1	0.383	–
COc1ccc(CNC(=O)c2cccc3c(-c4cnn(C)c4)coc23)cc1OC	18.7	–
C=CCSc1nc2c(c(=O)[nH]c(=O)n2C)n1CC	6.88	–
Cc1nn(-c2ccccc2)c(Cl)c1/C=N/NC(N)=O	18.9	–
CCN1CCN(C2=C(Cl)C(=O)N(Cc3ccccc3)C2=O)CC1	4.15	–
COC(=O)c1ccc2c(=O)[nH]c(COC(=O)c3[nH]c(C)c(C(C)=O)c3C)nc2c1	-0.418	–

Structure (SMILES)	activation [%]	Potency
COc1ccc(C(=O)Cc2ccccc2)cc1OC	1.93	–
COc1cccc(Cn2c(N)c(C#N)c3nc4ccccc4nc32)c1OC	7.89	–
COC(=O)CSc1ncnc2scc(-c3ccccc3)c12	8.75	–
Cc1ccc(NC(=O)COc2ccc(CCO)cc2-n2nc3ccccc3n2)cc1C	27.2	–
Cc1ccc(C)c(S(=O)(=O)Nc2cc3c4c(c2)CCC(=O)N4CCC3)c1	4.82	–
CCc1ccc(C(=O)COC(=O)c2cc([N+](=O)[O-])ccc2N2CCOCC2)cc1	14.8	–
COc1ccc(-c2cc(C(=O)N3CCCC(C(F)(F)F)C3)c3ccccc3n2)cc1OC (centres undefined)	7.08	–
COc1ccc(C(=O)COC(=O)c2cc([N+](=O)[O-])ccc2N2CCOCC2)c(OC)c1	–	20.6 µM (active)
C/C(=N\Nc1nc2ccccc2[nH]1)c1ccc(C)o1	-0.323	–
COc1ccc(-c2cc(=O)[nH]c(NCc3ccccc3)n2)cc1	6.89	–
CSc1ncccc1C(=O)OCc1c(F)cccc1Cl	5.02	–
COc1cc(SC)ccc1C(=O)OCc1nc2ccsc2c(=O)[nH]1	3.67	–
CSc1nnc(C)c(/C=C/Nc2ccc(F)cc2)n1	12.1	–
CCOC(=O)c1cn(-c2ccccc2)nc1-c1ccncc1	2.6	–
COC(=O)c1ccc(CSc2nnc3nc(C)cc(C)n23)cc1	7.79	–
COc1cccc(OCCNc2cc(N3CCOCC3)ccc2[N+](=O)[O-])c1	23	–
C=C[C@@]1(C)CC(=O)[C@]2(O)[C@@]3(C)[C@@H](O)CCC(C)(C)[C@@H]3[C@H](OC(C)=O)[C@H](O)[C@@]2(C)O1	–	9.2 µM (active)
CCOC(=O)c1c(NC(=O)COC)sc(C)c1C	3.9	–
O=[N+]([O-])c1cnccc1NC1CCCCC1	3.34	–
CCc1ccc(C(=O)COC(=O)c2cc([N+](=O)[O-])ccc2NCCO)cc1	11	–
COC(=O)Cc1c(C)c2ccc(OCc3nn[nH]n3)cc2oc1=O	-0.628	–
COc1cc(-c2cnc3c(NC=O)cc(-c4ccccc4Cl)cn23)cc(OC)c1OC	–	5.8 µM (active)
CCn1nc(NC(=O)c2ccco2)c2cc3cc(C)ccc3nc21	0.893	–
COc1ccc(-c2nc(C#N)c(NCc3ccc(C)cc3)o2)cc1OC	26.6	–
C=C[C@@]1(C)CC(=O)[C@]2(O)[C@@]3(C)[C@@H](O)CCC(C)(C)[C@@H]3[C@H](O)[C@H](OC(C)=O)[C@@]2(C)O1	–	2 µM (active) and 1.84 µM (active)
COc1cc(C#Cc2ccc3cc(CCO)oc(=O)c3c2)cc(OC)c1	29.7	–
COc1ccc(-c2nn3c(COc4ccccc4)nnc3s2)cc1OC	28.5	–
